Data as given in PubChem BioAssay.
Measured potencies and affinities stand elsewhere. Results filed as inconclusive are left out. Active and inactive are the calls of the source. Unless noted, the rule behind the calls is not given here.

Key:
[1] = RMG-1 ovarian cancer cell viability loss – cherry-pick, dose response (AID 687029;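 active = signal drop whose fitted half-maximal concentration is at most twice the top valid dose, in every test run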;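 note: cells exposed to compound for 96 hours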); details: RMG-1 viability, CellTiterGlo ATP luminescence, 96 h; series mostly up to 35 µM
[2] = IOSE-T80 viability loss, PAX8-independent line – cell-based, cherry-pick, selectivity assay for PAX8 inhibitor project, dose response (AID 687032;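 active = fitted half-maximal concentration for viability loss no higher than twice the top valid dose, in every repeat run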;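 note: cells exposed to compound for 96 h before reading; 0% = neutral control wells and -100% = 2 µM mitoxantrone kill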); details: CellTiterGlo ATP luminescence, 96 h; series mostly up to 35 µM
[3] = CMV-driven luciferase expression suppression in HEK293 – cell-based, luminescence, dry powder, counter-screen for Pax8 inhibitor project, dose response (AID 743020;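 active = signal-lowering compounds whose fitted half-maximal concentration is at or below twice the top tested dose in every run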;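 note: HEK293 cells stably expressing the CMV luciferase reporter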); details: HEK293 CMV-luciferase reporter, SteadyGlo luminescence, 24 h; series mostly up to 35 µM
[4] = IGROV1 cell killing – plate reader, dry powder samples, PAX8 inhibitor project, dose response (AID 743043); details: IGROV1 ovarian cancer cell cytotoxicity; series mostly up to 35 µM;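 note: more negative means fewer viable cells or more cytotoxicity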
[5] = OVCAR-3 cell viability loss – plate reader, dry powder samples, PAX8 inhibitor project, dose response (AID 743044); details: NIH:OVCAR-3 ovarian cancer cell viability; max activity: at 35 µM, hits give low values unless noted; series mostly up to 50 µM
[6] = toxicity toward immortalized ovarian surface epithelium – cell-based, plate reader, dry powder samples, cytotoxicity control for PAX8 inhibitor project, dose response (AID 743045); details: IOSE-T80 ovarian epithelial cells; series mostly up to 35 µM;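 note: 0% = neutral control median and -100% = positive control median; more negative values mean more cell killing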
[7] = A2780 cell killing – plate reader, dry powder samples, cytotoxicity control, dose response (AID 743046); details: A2780 ovarian cancer cytotoxicity; series mostly up to 35 µM;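 note: 0% = neutral control wells and -100% = cytotoxic reference compound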
[8] = OVCAR8 cell viability loss – plate reader, dry powder samples, PAX8 project, dose response (AID 743197); details: series mostly up to 35 µM
[9] = general cell-killing toxicity readout – plate reader, dry powder samples, cytotoxicity control for PAX8 inhibitor project, dose response (AID 743021); details: cell line, non-specific cytotoxicity counter-screen; series mostly up to 35 µM
[10] = toxicity toward HepG2 liver cells – cell-based, plate reader, cherry-pick, antagonist series, cytotoxicity control, dose response (AID 743416); details: series mostly up to 26 µM;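 note: 0% = neutral control wells and -100% = positive control wells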

Measured: max activity

CCCNC(=O)Nc1ccc2c(c1)OC[C@@H](C)N(Cc1ccc(-c3ccccn3)cc1)C[C@@H](C)[C@H](OC)CN(C)C2=O
inactive: [1] | [2] | [3] | [4] | [5] 19.6% [at 1 µM, hits give low values] | [6] | [7] | [8]

C[C@@H]1CN([C@H](C)CO)C(=O)CCCn2nncc2CO[C@H]1CN(C)Cc1ccc(Oc2ccccc2)cc1
inactive: [1] | [2] | [3] | [4] | [5] 10.8% [at 4.2 µM, hits give low values] | [6] | [7] | [8]

CCCC#Cc1ccc([C@@H]2[C@H](C#N)N(S(=O)(=O)c3cccc(F)c3)[C@H]2CO)cc1
inactive: [1] | [2] | [3] | [4] | [6] | [8]

COc1ccc(S(=O)(=O)Nc2ccc3c(c2)CC(=O)N([C@@H](C)CO)C[C@H](C)[C@@H](CN(C)Cc2ccc(C(F)(F)F)cc2)O3)cc1
inactive: [1] | [2] | [3] | [4] | [6] | [7] | [8]

COc1cccc(C#Cc2ccc([C@H]3[C@@H](C#N)N(C(=O)c4ccccn4)[C@@H]3CO)cc2)c1
inactive: [1] | [2] | [3] | [4] | [5] -22.5% [at 0.26 µM, hits give low values] | [6] | [8]

CCCC#Cc1ccc([C@H]2[C@@H](CO)N(C(=O)C3CCCCC3)[C@H]2C#N)cc1
inactive: [1] | [2] | [3] | [4] | [6] | [7] | [8]

COc1cccc(C#Cc2ccc([C@H]3[C@@H](CO)N(C(=O)C4CCCC4)[C@H]3C#N)cc2)c1
inactive: [1] | [2] | [3] | [9] | [7] | [8]

N#C[C@@H]1[C@H](c2ccc(-c3ccccc3F)cc2)[C@@H](CO)N1C(=O)Cc1ccccc1
inactive: [1] | [2] | [3] | [9] | [7] | [8]

C[C@H](O)C#Cc1ccc2c(c1)O[C@@H](CN(C)Cc1ccc(-c3ccccc3)cc1)[C@@H](C)CN([C@H](C)CO)S2(=O)=O
inactive: [1] | [2] | [3] | [4] | [5] -11.2% | [6] | [7]

C[C@H](CO)N1C[C@H](C)[C@@H](CN(C)C(=O)Cc2ccccc2)OCCCC[C@H](C)Oc2ccc(NC(=O)Nc3ccc(C(F)(F)F)cc3)cc2C1=O
inactive: [1] | [2] | [3] | [4] | [5] 1.93% [at 8 µM, hits give low values] | [6] | [7]

COc1cccc(C#Cc2ccc([C@@H]3[C@H](C#N)N(C(=O)c4ccccn4)[C@H]3CO)cc2)c1
inactive: [1] | [2] | [3] | [4] | [5] 39.4% | [6]

COc1ccc(NC(=O)Nc2ccc3c(c2)C(=O)N([C@@H](C)CO)C[C@@H](C)[C@H](CN(C)Cc2ccc(C(F)(F)F)cc2)O3)cc1
inactive: [1] | [2] | [3] | [4] | [5] 30.5% [at 30 µM, hits give low values] | [6] | [7] | [8]

O=C(Nc1ccccc1)N1CCCCN2[C@H](CO)[C@H](c3ccc(C#Cc4ccccc4)cc3)[C@H]2C1
inactive: [1] | [2] | [3] | [4] | [6] | [7] | [8]

COc1ccccc1C#Cc1ccc2c(c1)O[C@@H](CN(C)Cc1cccnc1)[C@H](C)CN([C@H](C)CO)S2(=O)=O
inactive: [1] | [2] | [3] | [4] | [5] 17.1% | [6] | [7]

Cc1ccccc1-c1ccc2c(c1)O[C@H](CN(C)C(=O)Nc1ccc(C(F)(F)F)cc1)[C@H](C)CN([C@@H](C)CO)S2(=O)=O
inactive: [1] | [2] | [3] | [4] | [6] | [8]

N#C[C@H]1[C@@H](c2ccc(C#Cc3ccccc3F)cc2)[C@@H](CO)N1C(=O)C1CCCCC1
inactive: [1] | [2] | [3] | [4] | [6] | [8]

C[C@H](CO)N1C[C@H](C)[C@H](CN(C)S(=O)(=O)c2ccc(Cl)cc2)Oc2c(NC(=O)Nc3ccc(F)cc3)cccc2C1=O
inactive: [1] | [2] | [3] | [4] | [6] | [7]

O=C(C[C@@H]1CC[C@H]2[C@@H](COC[C@@H](O)CN2Cc2cccc(F)c2)O1)NCC1CCCCC1
inactive: [1] | [2] | [3] | [4] | [5] 45.7% [at 8 µM, hits give low values] | [6] | [7] | [8]

C[C@@H]1CN([C@@H](C)CO)C(=O)c2cc(NC(=O)Nc3ccc(F)cc3)ccc2O[C@@H](C)CCCCO[C@H]1CN(C)Cc1ccc(C(F)(F)F)cc1
inactive: [1] | [2] | [3] | [4] | [6]

C[C@H](CO)N1C[C@H](C)[C@H](CN(C)Cc2ccccc2)OCCCC[C@H](C)Oc2ccc(NC(=O)Nc3ccc(C(F)(F)F)cc3)cc2C1=O
inactive: [1] | [2] | [3] | [9] | [8]

C[C@@H]1CN([C@H](C)CO)C(=O)c2cc(NC(=O)Nc3ccc(C(F)(F)F)cc3)ccc2O[C@@H](C)CCCCO[C@@H]1CN(C)C(=O)NC1CCCCC1
inactive: [1] | [2] | [3] | [4] | [6] | [7] | [8]

COc1ccccc1C#Cc1ccc2c(c1)O[C@H](CN(C)Cc1ccncc1)[C@@H](C)CN([C@@H](C)CO)S2(=O)=O
inactive: [1] | [2] | [3] | [4] | [6] | [7] | [8]

C[C@@H]1CN([C@H](C)CO)C(=O)c2cc(NC(=O)Nc3ccc(C(F)(F)F)cc3)ccc2O[C@@H](C)CCCCO[C@@H]1CN(C)Cc1ccncc1
inactive: [1] | [2] | [3] | [9] | [8]

Cc1ccc(S(=O)(=O)N(C)C[C@H]2Oc3ccc(NS(=O)(=O)c4ccc(F)cc4)cc3CC(=O)N([C@H](C)CO)C[C@H]2C)cc1
inactive: [1] | [2] | [3] | [4] | [5] 12.5% [at 2.1 µM, hits give low values] | [6] | [7] | [8]

C[C@H](CO)N1C[C@H](C)[C@@H](CN(C)Cc2ccc(-c3ccccc3)cc2)Oc2ccc(NC(=O)C3CC3)cc2CC1=O
inactive: [1] | [2] | [3] | [4] | [5] 42.3% [at 2.1 µM, hits give low values] | [6] | [7] | [8]

Cn1nnnc1Sc1ncnc2scc(-c3ccc4c(c3)OCO4)c12
inactive: [1] | [2] | [3] | [9] | [10]

O=C(Nc1cccc(F)c1)N1CCCCN2[C@H](CO)[C@@H](c3ccc(-c4ccccc4F)cc3)[C@H]2C1
inactive: [1] | [2] | [3] | [6] | [7] | [8]

C[C@@H]1CN([C@H](C)CO)C(=O)c2cc(NC(=O)Nc3ccc(C(F)(F)F)cc3)ccc2O[C@@H](C)CCCCO[C@@H]1CN(C)Cc1ccccc1
inactive: [1] | [2] | [3] | [6]

Fc1cccc(CN2C[C@@H]3N[C@H](C2)[C@@H]3c2ccc(-c3cccc(F)c3)cc2)c1
inactive: [1] | [2] | [3] | [4] | [7]

O=C(C1CCC1)N1CC(=O)N2[C@H](CO)[C@H](c3ccc(C#CCc4ccccc4)cc3)[C@H]2C1
inactive: [1] | [2] | [3] | [6]

Cc1ccccc1-c1ccc(C2[C@@H]3CN(C(=O)Nc4cccc(F)c4)C[C@H]2N3)cc1 (stereo partly drawn)
inactive: [1] | [2] | [3] | [6] | [7] | [8]

Cc1ccccc1-c1ccc([C@@H]2[C@H](CO)N3CCCCN(C(=O)Nc4cccc(F)c4)C[C@@H]23)cc1
inactive: [1] | [2] | [3] | [6] | [7] | [8]

Cc1ccc(S(=O)(=O)Nc2ccc3c(c2)C(=O)N([C@@H](C)CO)C[C@@H](C)[C@H](CN(C)Cc2ccc(C(F)(F)F)cc2)OCCCC[C@@H](C)O3)cc1
inactive: [1] | [2] | [3] | [6] | [7]

C[C@@H]1CN([C@@H](C)CO)C(=O)Cc2cc(NS(=O)(=O)c3ccccc3)ccc2O[C@H]1CN(C)Cc1ccc(C(F)(F)F)cc1
inactive: [1] | [2] | [3] | [6] | [7]

CCS(=O)(=O)N1CC(=O)N2[C@H](CO)[C@@H](c3ccc(-c4ccccc4F)cc3)[C@H]2C1
inactive: [1] | [2] | [3] | [6] | [7]

C[C@@H]1CN([C@H](C)CO)C(=O)c2cc(NC(=O)Nc3ccc(C(F)(F)F)cc3)ccc2O[C@@H](C)CCCCO[C@H]1CN(C)Cc1ccc2c(c1)OCO2
inactive: [1] | [2] | [3] | [5] -34.3% | [6] | [7]

C[C@H](CO)N1C[C@H](C)[C@H](CN(C)Cc2ccc(C(F)(F)F)cc2)OCCCC[C@H](C)Oc2ccc(NC(=O)Cc3ccccc3)cc2C1=O
inactive: [1] | [2] | [3] | [6]

Cc1ccc(S(=O)(=O)Nc2ccc3c(c2)CC(=O)N([C@@H](C)CO)C[C@H](C)[C@@H](CN(C)Cc2ccc(Oc4ccccc4)cc2)O3)cc1
inactive: [1] | [2] | [3] | [4] | [8]

CCCNC(=O)N(C)C[C@H]1N[C@@H](CO)[C@@H]1c1ccc(C2=CCCCC2)cc1
inactive: [1] | [2] | [3] | [7]
